Out of some 310,000 compounds screened, about 14,000 (4.5%) showed an effect of 50% or more. Effects have a minus sign here. The entries come from a sample that favours strong results as a whole.
The compounds below were run against human ether-à-go-go-related gene (hERG) potassium channel (human, UniProt Q12809) (assay: primary screen, population patch clamp on CHO cells stably expressing hERG; higher = less effect of the substance).
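Further: peak tail current of the secondary pulse compared with the same well before compound.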

Sequence of human ether-à-go-go-related gene (hERG) potassium channel (Q12809 whole entry, looked up): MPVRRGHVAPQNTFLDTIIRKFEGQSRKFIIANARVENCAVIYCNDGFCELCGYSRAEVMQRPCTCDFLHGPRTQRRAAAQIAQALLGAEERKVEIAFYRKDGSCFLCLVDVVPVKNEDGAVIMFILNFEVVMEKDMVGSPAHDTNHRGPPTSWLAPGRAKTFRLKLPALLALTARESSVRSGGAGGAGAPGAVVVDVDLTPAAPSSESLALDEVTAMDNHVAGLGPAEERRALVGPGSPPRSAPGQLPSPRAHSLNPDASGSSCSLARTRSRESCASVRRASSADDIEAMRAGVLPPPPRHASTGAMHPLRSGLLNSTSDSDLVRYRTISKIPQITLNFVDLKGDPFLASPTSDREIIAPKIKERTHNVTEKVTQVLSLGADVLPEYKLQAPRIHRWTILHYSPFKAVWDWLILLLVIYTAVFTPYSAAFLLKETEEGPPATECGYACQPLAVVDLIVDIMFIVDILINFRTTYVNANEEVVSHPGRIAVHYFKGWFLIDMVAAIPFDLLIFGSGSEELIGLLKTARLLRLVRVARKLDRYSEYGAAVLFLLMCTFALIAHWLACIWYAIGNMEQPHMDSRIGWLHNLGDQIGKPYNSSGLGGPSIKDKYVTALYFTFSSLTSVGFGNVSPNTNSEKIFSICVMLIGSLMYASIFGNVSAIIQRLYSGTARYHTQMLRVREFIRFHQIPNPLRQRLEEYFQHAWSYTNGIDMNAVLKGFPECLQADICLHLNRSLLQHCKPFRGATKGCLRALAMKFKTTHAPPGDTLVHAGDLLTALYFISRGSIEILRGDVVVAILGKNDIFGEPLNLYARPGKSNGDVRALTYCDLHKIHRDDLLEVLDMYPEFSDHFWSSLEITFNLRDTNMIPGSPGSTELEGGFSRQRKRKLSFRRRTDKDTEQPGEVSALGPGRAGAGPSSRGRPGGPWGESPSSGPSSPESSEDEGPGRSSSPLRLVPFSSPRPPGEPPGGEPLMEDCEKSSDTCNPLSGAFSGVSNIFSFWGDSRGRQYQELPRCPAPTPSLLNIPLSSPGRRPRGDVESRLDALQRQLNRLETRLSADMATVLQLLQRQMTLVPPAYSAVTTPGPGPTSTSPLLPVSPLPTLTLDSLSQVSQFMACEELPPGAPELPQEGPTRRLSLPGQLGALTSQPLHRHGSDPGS

Row | SMILES | hERG current change (%, negative = inhibition) at 10uM [%]
1 | COc1ccc(C(=O)N/N=C\c2coc3ccccc3c2=O)cc1 | 6.36
2 | Clc1ccc(SCc2nc3ccccc3[nH]2)cc1 | -11.2
3 | O=C1C2C3CCCC3=C3CCCC3C2C(=O)N1c1ccccc1 (centres unmarked) | 1.8
4 | CCOC(=O)c1c(NC(=O)CSc2nc3ccccc3o2)sc(C)c1C | 19.4
5 | O[C@@H]1C2CCCC1[C@]1(O)CCCCC1C2 (some centres unmarked) | 8.35
6 | COc1ccc(Cn2c(O)c(C=Nc3ccc(C)cc3)c3ccccc3c2=O)cc1 | 2.35
7 | O=C(NCCN1CCOCC1)c1cnn2c(-c3ccccc3)cc(-c3ccccc3)nc12 | -72.5
8 | Brc1ccc(-c2cnc(-c3cccs3)o2)cc1 | -3
9 | O=C(NCC1(N2CCOCC2)CCCCC1)c1ccc(Cl)c(S(=O)(=O)NCc2ccco2)c1 | -52.1
10 | O=C1CSC(c2ccncc2)N1Cc1ccc(F)cc1 (centres unmarked) | 1.53
11 | COc1ccc(-c2nn(-c3ccccc3)cc2/C=N/N2C(=O)CSC2=S)cc1 | -6.34
12 | CC1CC(C)CN(CCCn2c(=S)[nH]c3ccccc3c2=O)C1 (centres unmarked) | -53
13 | C/C=C\C=C/C(=O)Nc1cccc(C2=NOC3(C2)C[C@@H](C(N)=O)N(C(=O)COc2ccc(Cl)cc2)C3)c1 (some centres unmarked) | -7.47
14 | Cc1c(C(=O)N2CCN(c3ccccc3F)CC2)sc2nc(-c3ccccc3)cn12 | -14.1
15 | CCC(=O)Nc1sc2c(c1C(N)=O)CCC2 | -15.7
16 | O=S(=O)(c1ccccc1)N1CCN(C/C=C/c2ccccc2)CC1 | -22
17 | CCOC(=O)c1c(CN(C)C)n(C)c2ccc(OC(C)=O)cc12.Cl | -41.3
18 | CCN(CC)C(=O)CSc1nc2cc(OC)c(OC)cc2c(=O)n1Cc1ccc(Cl)cc1 | -77
19 | Cc1nn(C)cc1[C@@H]1C[C@H]2CN(Cc3cccc(Cl)c3)C(=O)[C@]23CCCN13 | -36.8
20 | CC(=O)c1sc2nc(-c3ccco3)ccc2c1N | 0.505
21 | O=C(NCc1ccccc1)c1cccc(OCC(=O)N2CCN(C(=O)c3ccco3)CC2)c1 | -41.1
22 | Cc1onc(-c2ccccc2)c1C(=O)OCC(=O)NC(=O)c1ccccc1 | -31.1

Row | SMILES | hERG current change (%, negative = inhibition) at 10uM [%]
23 | Cc1ccc(S(=O)(=O)N(C)c2ccc(OC(C)C(=O)N3CCCC3)cc2)cc1C (centres unmarked) | -37.6
24 | COc1ccc(OCC(=O)N2CCN(C3CCC(c4ccccc4)CC3)CC2)cc1 (centres unmarked) | -54.4
25 | CCC(C(=O)NC1CCCC1)N(C(=O)c1snc(C(N)=O)c1N)c1ccc(OC)c(OC)c1 (centres unmarked) | 15.5
26 | CCOC(=O)C1CCN(CC(C)(C)NS(=O)(=O)c2ccc(C)cc2)CC1 | -4.95
27 | O=C(COC(=O)c1cc([N+](=O)[O-])ccc1N1CCOCC1)c1ccccc1 | -20.1
28 | Cc1ccc(S(=O)(=O)N(C)C)cc1NC(=O)COC(=O)CSc1ccccc1 | -21.3
29 | O=C(c1ccc2c(=O)n3c(nc2c1)CCCCC3)N1CCN(c2ccc(F)cc2)CC1 | -42.1
30 | COc1cccc(CNc2nc(SC)ncc2CO)c1 | 14.5
31 | CCOC(=O)NCN1C(=O)C2C3C=CC(C3)C2C1=O (centres unmarked) | -11.9
32 | CCCC1(c2ccccc2)NC(=O)N(CC(=O)Nc2cc(C)on2)C1=O (centres unmarked) | 23.6
33 | COc1ccc(C(=O)Nc2ccc(S(=O)(=O)N3CCCCC3C)cc2)c(OC)c1OC (centres unmarked) | -6.46
34 | Cc1ccccc1NC(=O)C1CCN(C2=NS(=O)(=O)c3ccccc32)CC1 | -15.2
35 | CCC(C)c1ccc(NC(=O)CSc2nncn2N)cc1 (centres unmarked) | -27.5
36 | Nc1cc(=O)[nH]c(=O)n1-c1cccc(F)c1 | 18.4
37 | CCOC(=O)N1CCN(C(=O)/C(=C/c2cccs2)NC(=O)c2cccs2)CC1 | -45.7
38 | Cc1ccc(N=C2C(=O)Nc3ccccc32)cc1C | 7.9
39 | Cc1ccc(C)c(-c2cc(C(=O)NC3CC3)c3ccccc3n2)c1 | -61.1
40 | COC(=O)c1ccc(C2NC(=O)c3c(sc(C)c3C)N2)cc1 (centres unmarked) | 10.7
41 | CCc1ccccc1NC(=O)C1CCCN1S(=O)(=O)c1ccc(-c2ccc(=O)[nH]n2)s1 (centres unmarked) | -54.7
42 | CC(C)N1CCC(N2CCN(Cc3cccc4nonc34)CC2CCO)CC1 (centres unmarked) | 3.08
43 | O=C(COc1ccc(S(=O)(=O)N2CCOCC2)cc1)NCC1CCCO1 (centres unmarked) | -15.1
44 | Cc1csc(NC(=O)CSc2ccc(-c3ccc(F)cc3)nn2)n1 | -26.8

— paper PMC4336329 (PLoS ONE, 2015)
